These results are taken from PubChem BioAssay (EPA / NIEHS).

Records with an inconclusive call do not appear. Calls of active or inactive are those of the source. The calls were made as follows, unless noted: active = hit-call score of the fitted dose curve at least 0.9, where 1 is the maximum; inactive = score below 0.9.

Read-out in assay [1]: Interleukin 6 (IL6), IL6 (gene 3569)
The assay is described as follows: BSK_BT_xIL6: BioMAP Diversity Plus: BT Assay for Interleukin 6 (IL6) Biomarker Activity (AID 2284228). The following applies: primary human B cells with PBMC. In short, it runs like this: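 Human B cell/PBMC co-culture; secreted IL-6 quantified by Luminex xMAP 24 h after chemical dosing, fitted relative to DMSO. Parallel PBMC viability by Alamar Blue after 1 h pretreatment, 20 ng/mL SEB and TSST-1, 90 h incubation.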

Read-out in assay [2]: Interleukin 17A (IL17A), IL17A (gene 3605)
The assay is described as follows: BSK_BT_xIL17A: BioMAP Diversity Plus: BT Assay for Interleukin 17A (IL17A) Biomarker Activity (AID 2284229). The following applies: primary human B cells with PBMC. In short, it runs like this:
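Co-culture of human B cells and PBMC, dosed for 24 h in 96-well format. Secreted IL-17A measured with Luminex xMAP; gain-direction fitting against DMSO as baseline.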

Read-out in assay [3]: Tumor necrosis factor (Homo sapiens) (UniProt P01375)
The assay is described as follows: BSK_BT_xTNFa: BioMAP Diversity Plus: BT Assay for Tumor necrosis factor alpha (TNF-alpha) Biomarker Activity (AID 2284230). Particulars: primary human B cells with PBMC. In outline:
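B cells with PBMC in co-culture, dosed and sampled at 24 h; secreted TNF-alpha measured by Luminex xMAP bead assay. Activity fitted in the gain direction against DMSO as negative control and baseline.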

Read-out in assay [4]: Vascular cell adhesion molecule 1 (VCAM1), VCAM1 (gene 7412)
Briefly: BSK_MyoF_VCAM1: BioMAP Diversity Plus: MyoF Assay for Vascular cell adhesion molecule 1 (VCAM1) Biomarker Activity (AID 2284231). The following applies: primary human lung fibroblasts. In short, it runs like this:
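Primary human lung fibroblasts (BioMAP MyoF system) dosed with chemical, VCAM-1 measured by ELISA 24 hours later. Fitted in the positive direction against DMSO; parallel SRB staining assessed cytotoxicity.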

Read-out in assay [5]: Collagen I, COL1A1 (gene 1277)
The assay is described as follows: BSK_MyoF_CollagenI: BioMAP Diversity Plus: MyoF Assay for Collagen I Biomarker Activity (AID 2284238). Particulars: primary human lung fibroblasts. In outline:
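Primary human lung fibroblasts (MyoF system) treated 24 h; Collagen I quantified by ELISA and fitted in positive direction against DMSO. Parallel SRB total-protein staining assessed overt cytotoxicity.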

Read-out in assay [6]: Collagen III, COL3A1 (gene 1281)
Briefly: BSK_MyoF_CollagenIII: BioMAP Diversity Plus: MyoF Assay for Collagen III Biomarker Activity (AID 2284239). The following applies: primary human lung fibroblasts. In outline: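 Primary human lung fibroblasts (BioMAP MyoF system) exposed 24 h. Collagen III measured by ELISA; positive-direction fit relative to DMSO.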

Read-out in assay [7]: Interleukin 17F (IL17F), IL17F (gene 112744)
The assay is described as follows: BSK_BT_xIL17F: BioMAP Diversity Plus: BT Assay for Interleukin 17F (IL17F) Biomarker Activity (AID 2284243). The following applies: primary human B cells with PBMC. In short, it runs like this:
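Human PBMC co-cultured with B cells, compound exposure 24 h; secreted IL-17F quantified by Luminex xMAP, referenced to DMSO control. PBMC viability measured in parallel by Alamar Blue reduction.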

Read-out in assay [8]: Actin alpha 1 (ACTA1), ACTA1 (gene 58)
The assay is described as follows: BSK_MyoF_ACTA1: BioMAP Diversity Plus: MyoF Assay for Actin alpha 1 (ACTA1) Biomarker Activity (AID 2284244). The following applies: primary human lung fibroblasts. In outline:
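Measured by ELISA: alpha-smooth muscle actin in human primary lung fibroblasts 24 h after dosing, with DMSO as baseline and upward signal change as the fitted direction.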

Read-out in assay [9]: Interleukin 2 (IL2), IL2 (gene 3558)
Briefly: BSK_BT_xIL2: BioMAP Diversity Plus: BT Assay for Interleukin 2 (IL2) Biomarker Activity (AID 2284245). Particulars: primary human B cells with PBMC. In short, it runs like this:
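Secreted interleukin-2 from human B cell/PBMC co-cultures, measured 24 h post-dosing by Luminex multiplex immunoassay. Upward-direction curve fitting against DMSO baseline.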

Read-out in assay [10]: Basic fibroblast growth factor (bFGF), FGF2 (gene 2247)
The assay is described as follows: BSK_MyoF_bFGF: BioMAP Diversity Plus: MyoF Assay for Basic fibroblast growth factor (bFGF) Biomarker Activity (AID 2284246). The following applies: primary human lung fibroblasts. In short, it runs like this:
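In this multiplexed cell system, lung fibroblasts (human primary) receive test chemical for 24 h before ELISA detection of bFGF; DMSO defines baseline and the analysis direction is positive.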

Read-out in assay [11]: Collagen IV, COL4A1 (gene 1282)
Briefly: BSK_MyoF_CollagenIV: BioMAP Diversity Plus: MyoF Assay for Collagen IV Biomarker Activity (AID 2284247). Particulars: primary human lung fibroblasts. In outline: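 Activity is scored as a signal increase over DMSO in an ELISA for Collagen IV, measured on human lung fibroblasts at 24 h after chemical treatment. Cytotoxicity is checked in parallel cultures by sulforhodamine B total-protein staining.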

A short description of assay [12]: UKN4_HCS_LUHMES_cell_viability: Viability Assessment in the University of Konstanz (UKN) Leist Lab Neurite Outgrowth Assay in human LUHMES cells (UKN4) (AID 2284232). In short, it runs like this: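 Human dopaminergic-model LUHMES neurons were exposed to chemicals for 24 h after a 2-day differentiation. Viability was scored by imaging Hoechst H-33342 staining, with activity fitted in both directions relative to DMSO controls.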

Assay [13] in a line: UKN2_HCS_IMR90_cell_viability: Viability Assessment in the University of Konstanz (UKN) Leist Lab Neural Crest Cell Migration Assay in human induced IMR90 Pluripotent Stem Cells (UKN2) (AID 2284233).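 Also: viability of neural crest cells differentiated from IMR90 iPSC measured by calcein-AM fluorescence imaging; cells exposed to compound for 24 h after a 24 h migration phase.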 In outline:
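Human IMR90-derived neural crest cells were allowed to migrate for 24 h into a cell-free zone, then exposed to test chemicals for 24 h. Calcein-AM and Hoechst staining with high-content imaging gave viability, analysed against DMSO baseline.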

Assay [14] is described as follows: CCTE_Mundy_HCI_Cortical_NOG_NeuronCount: CCTE's Neurite Outgrowth Assay in rat cortical cells for Neuron Count, Mundy Lab (AID 2284236; active = hit-call score of the fitted dose curve at least 0.9, where 1 is the maximum;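 also: neurons counted by imaging betaIII-tubulin and Hoechst stained cortical cells; cells exposed to compound for about 48 hours before fixation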). In short, it runs like this:
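Read-out: neuron number by high-content imaging of betaIII-tubulin (Alexa Fluor-488) and Hoechst-labelled rat primary cortical cells.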

Assay [15] is described as follows: CCTE_Mundy_HCI_Cortical_NOG_BPCount: CCTE's Neurite Outgrowth Assay in rat cortical cells for Branch Point Count, Mundy Lab (AID 2284237). In short, it runs like this: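 Measured 50.33 h after dosing, this morphology endpoint uses rat primary cortical cultures labelled for betaIII-tubulin. Branch points are quantified by high-content imaging, with DMSO as negative control and baseline.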

Assay [16] in a line: CCTE_Mundy_HCI_hNP1_Casp3_7: CCTE's Caspase-Glo 3/7 Assay in human neuroprogenitor cells for Apoptosis, Mundy Lab (AID 2284240). In outline:
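Apoptosis is scored by activated caspase-3/7 luminescence in WA09-derived neural progenitor cells, measured 26.5 h after chemical dosing. Values represent gain of signal relative to DMSO vehicle.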

Assay [17] can be described thus: CCTE_Mundy_HCI_hNP1_CellTiter: CCTE's Cell Titer-Glo 2 Assay in human neuroprogenitor cells for Viability, Mundy Lab (AID 2284241; active = hit-call score of the fitted dose curve at least 0.9, where 1 is the maximum). In outline: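 Human neural progenitor cells (hNP1, WA09-derived) were plated on poly-L-ornithine/laminin and grown 40 to 44 hours at 37 °C, 5% CO2 before chemical addition. Twenty-four hours later, ATP was measured by CellTiter-Glo luminescence; loss of signal versus DMSO indicates reduced viability.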

Read-out in assay [18]: Monokine induced gamma interferon (MIG), CXCL9 (gene 4283)
Briefly: BSK_KF3CT_MIG: BioMAP Diversity Plus: KF3CT Assay for Monokine induced gamma interferon (MIG) Biomarker Activity (AID 2284248). The following applies: primary human keratinocytes with fibroblasts. In outline: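 Human keratinocyte–foreskin fibroblast co-culture; MIG measured by ELISA 24 h after chemical dosing, fitted upward versus DMSO. Cytotoxicity was assessed in parallel cultures by SRB total-protein staining read at 560 nm.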

Read-out in assay [19]: Collagen I, COL1A1 (gene 1277)
The assay is described as follows: BSK_hDFCGF_CollagenI: BioMAP Diversity Plus: hDFCGF Assay for Collagen I Biomarker Activity (AID 2284250). Particulars: primary human foreskin fibroblasts. In short, it runs like this: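 Cells were primary human foreskin fibroblasts treated for 24 h. Collagen I levels were then determined by ELISA and compared against DMSO controls.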

Assay [20] is described as follows: CCTE_Mundy_HCI_Cortical_Synap_Neur_Matur_NeuronCount: CCTE's Synaptogenesis and Neurite Maturation Assay in rat cortical cells for Neuron Count, Mundy Lab (AID 2284242; active = hit-call score of the fitted dose curve at least 0.9, where 1 is the maximum). In outline: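 Imaging-based neuron count in rat cortical cultures after chemical exposure from DIV 7 to DIV 12, with AraC added at DIV 5. Activity is fitted relative to DMSO.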

Sequence of Tumor necrosis factor (Homo sapiens) (P01375 whole entry, looked up): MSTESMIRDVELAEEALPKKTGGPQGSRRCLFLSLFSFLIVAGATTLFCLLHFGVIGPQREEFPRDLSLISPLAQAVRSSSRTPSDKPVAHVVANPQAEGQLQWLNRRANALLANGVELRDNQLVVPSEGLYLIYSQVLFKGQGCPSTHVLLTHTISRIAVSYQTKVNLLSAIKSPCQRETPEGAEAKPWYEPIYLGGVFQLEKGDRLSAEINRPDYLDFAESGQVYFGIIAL

On to `Cc1cc(C(C)(C)c2ccc(O)c(C)c2)ccc1O`, for which the outcome in assay [1], in assay [2], in assay [3], in [7], in [9] and in assay [10] was inactive. Further, in [11], the outcome was inactive. The AC50 (as a rule, the concentration giving half of the maximal activity seen) is 16.4 µM (active) in assay [4], 15.4 µM (active) in assay [5], 15.1 µM (active) in assay [6] and 19 µM (active) in [8].
Turning to `COCC(=O)N(c1c(C)cccc1C)[C@H](C)C(=O)OC`, the result in assay [1], in assay [2], in assay [3], in assay [5], in [6] and in [7] was inactive. For the same compound, the outcome in assay [8], in assay [9], in [10] and in assay [11] was inactive.
Consider `CCCCN(CCCC)C(=S)[S-].CCCCN(CCCC)C(=S)[S-].[Ni+2]`, for which the result in assay [1], in assay [2], in assay [3], in assay [4], in assay [5] and in [6] was inactive. Further, the result in assay [7], in assay [8], in [9], in assay [10] and in assay [11] was inactive.
For the compound `CC(C)(C)c1cc([N+](=O)[O-])cc(C(C)(C)C)c1O`, the result in [1], in assay [5], in [8] and in assay [10] was inactive. Further, the AC50 in [2] was 13.4 µM (active); in assay [3], 14.8 µM (active); in assay [6], 0.0556 µM (active); in assay [7] it was 13 µM (active); in assay [9], 20 µM (active); in [11], 0.396 µM (active).
In the case of `CNC(=O)CSP(=O)(OC)OC`, the call in assay [12], in assay [13], in [14], in assay [15], in [16] and in [17] was inactive.
As to `O=C(O)COc1cc(Cl)c(Cl)cc1Cl`, the outcome in assay [1], in assay [2], in [3], in assay [5], in [6] and in [7] was inactive. The result in [8], in assay [9], in assay [10] and in assay [11] was inactive.
For `Cc1ccc2nc3sc(=O)sc3nc2c1`, the outcome in [1], in assay [2], in [3], in assay [5], in [6] and in [7] was inactive. Further, the outcome in assay [8], in assay [9], in assay [10] and in [11] was inactive.
As for `CS(=O)(=O)c1ccc(C(=O)C2C(=O)CCCC2=O)c(Cl)c1COCC(F)(F)F`, the call in assay [14], in [15], in assay [16] and in assay [17] was inactive.
For the compound `O=[N+]([O-])c1cccc2ccccc12`, the outcome in assay [1], in assay [2], in [3], in assay [5], in assay [6] and in assay [7] was inactive. In addition, the outcome in assay [8], in assay [9], in assay [10] and in assay [11] was inactive.
For `Nc1ccc(N)cc1`, the outcome in assay [1], in [2], in [3], in [5], in assay [6] and in assay [7] was inactive. Moreover, the result in [8], in assay [9], in assay [10] and in assay [11] was inactive.
Turning to `Cc1ccc(OP(=O)(Oc2ccc(C)cc2C)Oc2ccc(C)cc2C)c(C)c1`, the AC50 in assay [1] was 11.7 µM (active); in [2], 20 µM (active); in assay [3], 20 µM (active); in assay [6], 20 µM (active); in assay [7] it was 24.9 µM (active); in assay [9], 12 µM (active). The outcome in assay [5], in assay [8], in [10] and in [11] was inactive.
`O=C(Cc1ccccc1)OCCc1ccccc1`: the outcome in assay [18] and in [19] was inactive.
Take `CC(C)[C@@H](Nc1ccc(C(F)(F)F)cc1Cl)C(=O)OC(C#N)c1cccc(Oc2ccccc2)c1` (stereo not given in full): the compound was called inactive in assay [15], in assay [16], in assay [17] and in assay [20].
Turning to `CCCCOC(=O)COC(=O)c1ccccc1C(=O)OCCCC`, the result in assay [18] and in assay [19] was inactive.
Regarding `c1ccc(-c2cccc(-c3ccccc3)c2)cc1`, the result in [1], in [2], in assay [3], in [9], in [10] and in [11] was inactive. The AC50 was 26.4 µM (active) in [5], 32.9 µM (active) in [6], 22.6 µM (active) in assay [7] and 20 µM (active) in [8].
For the compound `Oc1c(Br)cc(Br)cc1Br`, the outcome in [1], in assay [2], in assay [3], in assay [6], in assay [7] and in assay [8] was inactive. For the same compound, the result in assay [9] and in assay [10] was inactive. Besides, the AC50 in assay [5] is 29.9 µM (active); in assay [11] it was 20 µM (active).
As for `CC(C)N(C(=O)CCl)c1ccccc1`, the AC50 is 12.3 µM (active) in assay [1]; 5.91 µM (active) in assay [2]; 12 µM (active) in assay [3]; 3.62 µM (active) in assay [5]; 1.12 µM (active) in assay [6]; 8.76 µM (active) in [7]. Moreover, the AC50 in assay [8] was 2.84 µM (active); in assay [9], 11.8 µM (active); in assay [10], 4 µM (active); in [11], 4.16 µM (active).
